Measurements as given in the supplement of paper PMC10849652.
Of roughly 7,900 targets only a part is listed; those with a hit were picked by preference. About 0.6% of all pairs of compound and target were hits.

Tests used:
Experiment in all cases: log2 fold change, soluble protein after heating vs DMSO (PISA); higher = thermal stabilisation; K562 cells, 10 uM, 30 min; active = over 0.2 and 3.5 SD of the protein, either way, in both replicates (recomputed)
[1] = compound: COC1=CC=C(C=C1)CN2C=CC3=C2C=C(C=C3)C(=O)NO
Summary of the method: (§1)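 Soluble protein was defined as the supernatant after 21,000xg for 90 min. It came from K562 cells at 2×10^6 cells/mL given 10 μM compound for 30 min, heated in aliquots for 3 min across 48°C-58°C, pooled, and extracted in PBS with 0.5% NP-40 at 4°C, and was quantified by TMTpro 16plex LC-MS/MS with equalised channel sums. Thermal stability against control samples, from duplicates, is reported as log2 fold change.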

filanesib = compound: CON(C)C(=O)N1N=C(c2cc(F)ccc2F)S[C@@]1(CCCN)c1ccccc1 [filanesib]
Summary of the method: as §1

zotarolimus = compound: CO[C@H]1C[C@@H]2CC[C@@H](C)[C@@](O)(O2)C(=O)C(=O)N2CCCC[C@H]2C(=O)O[C@H]([C@H](C)C[C@@H]2CC[C@H](n3cnnn3)[C@H](OC)C2)CC(=O)[C@H](C)/C=C(\C)[C@@H](O)[C@@H](OC)C(=O)[C@H](C)C[C@H](C)/C=C/C=C/C=C/1C [zotarolimus]
Summary of the method: as §1

idasanutlin = compound: COc1cc(C(=O)O)ccc1NC(=O)[C@@H]1N[C@@H](CC(C)(C)C)[C@](C#N)(c2ccc(Cl)cc2F)[C@H]1c1cccc(Cl)c1F [idasanutlin]
Summary of the method: as §1

alisertib = compound: COc1cc(Nc2ncc3c(n2)-c2ccc(Cl)cc2C(c2c(F)cccc2OC)=NC3)ccc1C(=O)O [alisertib]
Summary of the method: as §1

[2] = compound: COc1cc2nc(-c3cc(F)ccc3O)nc(N[C@@H]3CNC[C@H]3C(C)(C)O)c2cc1OC
Summary of the method: as §1

gefitinib = compound: COc1cc2ncnc(Nc3ccc(F)c(Cl)c3)c2cc1OCCCN1CCOCC1 [gefitinib]
Summary of the method: as §1

[3] = compound: COc1cccc2cc(-c3nc([C@H]4CC[C@H](C(=O)O)CC4)n4ncnc(N)c34)[nH]c12
Summary of the method: as §1

lapatinib = compound: CS(=O)(=O)CCNCc1ccc(-c2ccc3ncnc(Nc4ccc(OCc5cccc(F)c5)c(Cl)c4)c3c2)o1 [lapatinib]
Summary of the method: as §1

pictilisib = compound: CS(=O)(=O)N1CCN(Cc2cc3nc(-c4cccc5[nH]ncc45)nc(N4CCOCC4)c3s2)CC1 [pictilisib]
Summary of the method: as §1

[4] = compound: CS(=O)(=O)c1ccc(-c2cnc(N)c(C(=O)Nc3ccccc3)n2)cc1
Summary of the method: as §1

crizotinib = compound: C[C@@H](Oc1cc(-c2cnn(C3CCNCC3)c2)cnc1N)c1c(Cl)ccc(F)c1Cl [crizotinib]
Summary of the method: as §1

[5] = compound: C[C@@H]1COCCN1C2=NC(=NC(=C2)C3(CC3)S(=O)(=O)C)C4=C5C=CNC5=CC=C4
Summary of the method: as §1

[6] = compound: C[C@H](C1=CC=C(C=C1)C(=O)NC2=C3C=CNC3=NC=C2)N
Summary of the method: as §1

duvelisib = compound: C[C@H](Nc1ncnc2nc[nH]c12)c1cc2cccc(Cl)c2c(=O)n1-c1ccccc1 [duvelisib]
Summary of the method: as §1

gandotinib = compound: Cc1cc(Nc2cc(CN3CCOCC3)c3nc(C)c(Cc4ccc(Cl)cc4F)n3n2)n[nH]1 [gandotinib]
Summary of the method: as §1

tozasertib = compound: Cc1cc(Nc2cc(N3CCN(C)CC3)nc(Sc3ccc(NC(=O)C4CC4)cc3)n2)n[nH]1 [tozasertib]
Summary of the method: as §1

[7] = compound: Cc1cc(SCc2sc(-c3ccc(C(F)(F)F)cc3)nc2C)ccc1OCC(=O)O
Summary of the method: as §1

doramapimod = compound: Cc1ccc(-n2nc(C(C)(C)C)cc2NC(=O)Nc2ccc(OCCN3CCOCC3)c3ccccc23)cc1 [doramapimod]
Summary of the method: as §1

ispinesib = compound: Cc1ccc(C(=O)N(CCCN)[C@@H](c2nc3cc(Cl)ccc3c(=O)n2Cc2ccccc2)C(C)C)cc1 [ispinesib]
Summary of the method: as §1

Measured: log2 fold change

DYRK1A isoform 2 (UniProt Q13627)
inactive: [1] -0.061 | filanesib 0.01 | zotarolimus 0.023 | idasanutlin 0 | alisertib -0.03 | [2] 0.004 | gefitinib 0.007 | [3] 0.036 | lapatinib -0.034 | pictilisib 0.017 | [4] 0.008 | crizotinib -0.181 | [5] 0.045 | [6] -0.107 | duvelisib -0.025 | gandotinib -0.102 | tozasertib -0.051 | [7] 0.042 | doramapimod 0.014 | ispinesib -0.059

DIP2A (UniProt Q14689)
inactive: [1] -0.097 | filanesib 0.028 | zotarolimus -0.018 | idasanutlin -0.047 | alisertib 0.357 | [2] -0.098 | gefitinib 0.008 | [3] -0.004 | lapatinib -0.047 | pictilisib 0.103 | [4] -0.094 | crizotinib 0.087 | [5] 0.159 | [6] -0.01 | duvelisib 0.071 | gandotinib 0.023 | tozasertib -0.077 | [7] 0.081 | doramapimod 0.141 | ispinesib 0.01

EDC3 (UniProt Q96F86)
inactive: [1] 0.02 | filanesib 0.112 | zotarolimus -0.156 | idasanutlin 0.065 | alisertib 0.02 | [2] 0.046 | gefitinib -0.013 | [3] -0.337 | lapatinib -0.019 | pictilisib -0.187 | [4] 0.002 | crizotinib -0.237 | [6] -0.014 | duvelisib -0.14 | gandotinib -0.023 | tozasertib -0.025 | [7] 0.066 | doramapimod 0.05 | ispinesib -0.121
active: [5] -0.439

EIF2S3 (UniProt P41091)
Chain of UniProt P41091 (P41091 whole entry, looked up): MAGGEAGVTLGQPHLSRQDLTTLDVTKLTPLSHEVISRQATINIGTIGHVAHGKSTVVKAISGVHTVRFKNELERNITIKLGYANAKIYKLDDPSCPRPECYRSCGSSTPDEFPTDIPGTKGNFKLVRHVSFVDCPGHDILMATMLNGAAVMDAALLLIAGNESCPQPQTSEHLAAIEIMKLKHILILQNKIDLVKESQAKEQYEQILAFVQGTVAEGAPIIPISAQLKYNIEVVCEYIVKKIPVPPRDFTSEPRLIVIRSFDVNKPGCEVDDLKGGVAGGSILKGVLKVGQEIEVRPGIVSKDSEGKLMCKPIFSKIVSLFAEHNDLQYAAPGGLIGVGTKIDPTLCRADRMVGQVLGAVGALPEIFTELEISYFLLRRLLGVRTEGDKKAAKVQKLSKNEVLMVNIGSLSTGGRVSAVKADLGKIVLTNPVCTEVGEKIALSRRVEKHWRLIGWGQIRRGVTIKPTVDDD
inactive: [1] -0.028 | filanesib 0.119 | zotarolimus 0 | idasanutlin 0.07 | alisertib -0.068 | [2] 0.002 | gefitinib -0.033 | [3] -0.07 | lapatinib 0.004 | pictilisib -0.027 | [4] -0.071 | crizotinib -0.014 | [6] 0.053 | duvelisib -0.037 | gandotinib 0.077 | tozasertib -0.031 | [7] 0.014 | doramapimod 0.038 | ispinesib -0.088
active: [5] -0.219

DHCR24 (UniProt Q15392)
Chain of UniProt Q15392 (Q15392 whole entry, looked up): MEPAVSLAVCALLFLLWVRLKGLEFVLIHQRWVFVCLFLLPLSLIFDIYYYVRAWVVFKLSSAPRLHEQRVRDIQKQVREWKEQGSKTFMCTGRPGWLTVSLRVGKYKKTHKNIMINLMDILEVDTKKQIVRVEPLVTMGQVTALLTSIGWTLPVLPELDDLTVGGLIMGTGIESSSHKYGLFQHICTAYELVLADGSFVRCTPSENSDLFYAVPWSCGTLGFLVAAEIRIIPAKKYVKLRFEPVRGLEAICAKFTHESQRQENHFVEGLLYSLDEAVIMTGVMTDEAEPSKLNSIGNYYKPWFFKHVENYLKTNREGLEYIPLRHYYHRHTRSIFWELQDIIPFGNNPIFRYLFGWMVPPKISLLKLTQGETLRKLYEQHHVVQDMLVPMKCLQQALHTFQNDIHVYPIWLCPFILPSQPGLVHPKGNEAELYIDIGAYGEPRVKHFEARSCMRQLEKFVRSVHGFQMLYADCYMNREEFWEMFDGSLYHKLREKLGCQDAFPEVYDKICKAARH
inactive: [1] 0.061 | filanesib -0.074 | zotarolimus 0.013 | idasanutlin -0.087 | alisertib -0.123 | [2] 0.047 | [3] -0.038 | lapatinib 0.711 | pictilisib 0.055 | [4] 0.229 | crizotinib 0.428 | [5] 0.076 | [6] 0.056 | duvelisib 0.027 | gandotinib -0.025 | tozasertib 0.276 | [7] -0.063 | ispinesib -0.053
active: gefitinib 1.05 | doramapimod 0.982

FAM114A2 (UniProt Q9NRY5)
Chain of UniProt Q9NRY5 (Q9NRY5 whole entry, looked up): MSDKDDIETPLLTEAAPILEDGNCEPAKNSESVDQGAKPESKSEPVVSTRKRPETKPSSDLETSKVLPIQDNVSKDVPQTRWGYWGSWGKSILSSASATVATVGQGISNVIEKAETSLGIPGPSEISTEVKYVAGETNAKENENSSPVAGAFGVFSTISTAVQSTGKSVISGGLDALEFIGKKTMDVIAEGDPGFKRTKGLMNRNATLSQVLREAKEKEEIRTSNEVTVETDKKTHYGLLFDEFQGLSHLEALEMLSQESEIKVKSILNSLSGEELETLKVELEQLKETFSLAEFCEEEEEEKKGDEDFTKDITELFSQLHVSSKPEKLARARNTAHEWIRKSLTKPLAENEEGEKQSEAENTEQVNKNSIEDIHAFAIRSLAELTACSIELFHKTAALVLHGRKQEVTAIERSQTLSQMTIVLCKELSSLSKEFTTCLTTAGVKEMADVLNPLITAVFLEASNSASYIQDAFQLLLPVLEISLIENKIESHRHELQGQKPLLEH
inactive: [1] 0 | filanesib -0.131 | zotarolimus -0.01 | idasanutlin -0.036 | alisertib -0.038 | [2] -0.093 | gefitinib 0.002 | [3] 0.035 | lapatinib -0.009 | pictilisib -0.02 | [4] -0.005 | crizotinib -0.197 | [5] 0.026 | [6] -0.026 | duvelisib 0.014 | gandotinib -0.06 | tozasertib 0.002 | [7] 0.011 | doramapimod -0.052 | ispinesib -0.096

DPP8 (UniProt Q6V1X1)
Chain of UniProt Q6V1X1 (Q6V1X1 whole entry, looked up): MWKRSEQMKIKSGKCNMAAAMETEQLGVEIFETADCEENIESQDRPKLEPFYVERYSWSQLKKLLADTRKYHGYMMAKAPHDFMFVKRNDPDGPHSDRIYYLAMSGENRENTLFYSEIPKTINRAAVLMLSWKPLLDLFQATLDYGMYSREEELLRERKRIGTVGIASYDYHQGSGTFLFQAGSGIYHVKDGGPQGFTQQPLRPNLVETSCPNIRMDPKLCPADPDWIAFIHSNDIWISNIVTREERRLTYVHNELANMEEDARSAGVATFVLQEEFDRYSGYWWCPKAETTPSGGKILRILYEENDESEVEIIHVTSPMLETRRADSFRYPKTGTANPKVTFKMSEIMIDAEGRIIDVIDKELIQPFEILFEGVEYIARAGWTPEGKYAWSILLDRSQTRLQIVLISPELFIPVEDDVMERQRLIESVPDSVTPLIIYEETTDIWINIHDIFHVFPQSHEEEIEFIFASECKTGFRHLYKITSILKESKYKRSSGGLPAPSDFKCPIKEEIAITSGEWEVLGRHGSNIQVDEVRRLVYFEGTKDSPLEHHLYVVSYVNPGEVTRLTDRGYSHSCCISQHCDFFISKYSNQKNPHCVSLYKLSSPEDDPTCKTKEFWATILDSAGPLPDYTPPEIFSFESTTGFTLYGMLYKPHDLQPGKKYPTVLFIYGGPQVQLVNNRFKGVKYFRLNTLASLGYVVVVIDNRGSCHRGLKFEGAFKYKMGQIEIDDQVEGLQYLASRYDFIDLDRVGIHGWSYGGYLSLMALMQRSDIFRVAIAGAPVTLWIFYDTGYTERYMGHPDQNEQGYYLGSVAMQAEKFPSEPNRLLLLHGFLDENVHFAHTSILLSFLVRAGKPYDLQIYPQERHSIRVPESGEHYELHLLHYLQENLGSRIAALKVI
inactive: [1] -0.089 | filanesib 0.048 | zotarolimus 0.028 | idasanutlin -0.112 | alisertib -0.01 | [2] 0.041 | gefitinib 0.042 | [3] 0.037 | lapatinib -0.077 | pictilisib 0.022 | [4] 0.04 | crizotinib -0.003 | [5] 0.011 | [6] -0.048 | duvelisib 0.025 | gandotinib -0.038 | tozasertib -0.027 | [7] 0.006 | doramapimod 0.008 | ispinesib 0.019

CUEDC2 (UniProt Q9H467)
Chain of UniProt Q9H467 (Q9H467 whole entry, looked up): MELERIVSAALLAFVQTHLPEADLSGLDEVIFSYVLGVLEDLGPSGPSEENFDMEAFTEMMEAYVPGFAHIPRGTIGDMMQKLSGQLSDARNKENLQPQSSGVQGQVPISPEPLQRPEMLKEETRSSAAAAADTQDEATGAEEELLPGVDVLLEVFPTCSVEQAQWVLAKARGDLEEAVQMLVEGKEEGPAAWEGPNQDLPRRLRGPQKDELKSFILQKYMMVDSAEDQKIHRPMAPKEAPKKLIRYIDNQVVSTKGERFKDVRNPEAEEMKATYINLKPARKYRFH
inactive: [1] 0.233 | filanesib 0.018 | zotarolimus 0 | idasanutlin 0.005 | alisertib -0.035 | [2] -0.018 | gefitinib 0.168 | [3] 0.023 | lapatinib -0.035 | pictilisib 0.014 | [4] 0.028 | crizotinib -0.029 | [5] 0.026 | [6] -0.113 | duvelisib 0.048 | gandotinib -0.017 | tozasertib 0.109 | [7] 0.012 | doramapimod -0.087 | ispinesib 0.024

ERLIN1 (UniProt O75477)
Chain of UniProt O75477 (O75477 whole entry, looked up): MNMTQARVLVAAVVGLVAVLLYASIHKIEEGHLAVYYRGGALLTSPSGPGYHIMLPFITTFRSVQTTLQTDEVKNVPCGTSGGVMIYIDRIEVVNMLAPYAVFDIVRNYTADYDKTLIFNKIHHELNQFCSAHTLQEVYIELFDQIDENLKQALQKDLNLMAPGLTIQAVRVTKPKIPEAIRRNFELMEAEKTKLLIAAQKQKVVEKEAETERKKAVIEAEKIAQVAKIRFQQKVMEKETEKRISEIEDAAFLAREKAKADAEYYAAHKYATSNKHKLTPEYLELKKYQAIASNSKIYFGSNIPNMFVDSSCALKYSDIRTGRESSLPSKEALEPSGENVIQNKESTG
active: ispinesib -0.27
inactive: [1] -0.013 | filanesib 0.031 | zotarolimus 0.037 | idasanutlin 0.128 | alisertib -0.092 | [2] -0.075 | gefitinib -0.051 | [3] -0.14 | lapatinib 0.006 | pictilisib -0.107 | [4] 0.012 | crizotinib -0.039 | [5] -0.038 | [6] 0.099 | duvelisib -0.021 | gandotinib -0.04 | tozasertib 0.025 | [7] 0.148 | doramapimod 0.057

DNTTIP2 (UniProt Q5QJE6)
Chain of UniProt Q5QJE6 (Q5QJE6 whole entry, looked up): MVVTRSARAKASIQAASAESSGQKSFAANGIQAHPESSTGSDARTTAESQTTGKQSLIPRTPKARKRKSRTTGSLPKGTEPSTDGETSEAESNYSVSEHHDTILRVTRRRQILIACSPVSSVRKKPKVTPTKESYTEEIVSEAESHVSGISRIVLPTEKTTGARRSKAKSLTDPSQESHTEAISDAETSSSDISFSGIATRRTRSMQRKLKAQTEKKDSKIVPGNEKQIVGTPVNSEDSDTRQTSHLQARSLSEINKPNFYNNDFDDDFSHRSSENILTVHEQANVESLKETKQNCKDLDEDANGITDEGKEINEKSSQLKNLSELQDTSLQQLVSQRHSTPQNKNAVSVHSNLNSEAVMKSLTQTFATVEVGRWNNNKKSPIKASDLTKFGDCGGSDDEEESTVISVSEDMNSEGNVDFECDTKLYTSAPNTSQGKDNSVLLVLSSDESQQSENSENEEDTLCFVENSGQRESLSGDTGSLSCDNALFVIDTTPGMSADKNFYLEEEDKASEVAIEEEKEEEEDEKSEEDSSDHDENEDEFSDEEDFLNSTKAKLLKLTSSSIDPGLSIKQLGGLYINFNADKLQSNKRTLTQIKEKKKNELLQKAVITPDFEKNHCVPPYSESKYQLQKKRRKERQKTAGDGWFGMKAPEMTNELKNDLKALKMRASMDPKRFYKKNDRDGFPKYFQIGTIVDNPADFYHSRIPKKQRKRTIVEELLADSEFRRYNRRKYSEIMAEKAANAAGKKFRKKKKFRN
inactive: [1] -0.095 | filanesib 0.217 | zotarolimus 0.061 | idasanutlin 0.267 | alisertib -0.072 | [2] -0.09 | gefitinib -0.014 | [3] -0.002 | lapatinib 0 | pictilisib 0.008 | [4] 0.012 | crizotinib -0.028 | [5] -0.051 | [6] 0.268 | duvelisib -0.26 | gandotinib 0.107 | tozasertib -0.037 | [7] 0.052 | doramapimod 0.129 | ispinesib -0.093

CTNNB1 (UniProt P35222)
Chain of UniProt P35222 (P35222 whole entry, looked up): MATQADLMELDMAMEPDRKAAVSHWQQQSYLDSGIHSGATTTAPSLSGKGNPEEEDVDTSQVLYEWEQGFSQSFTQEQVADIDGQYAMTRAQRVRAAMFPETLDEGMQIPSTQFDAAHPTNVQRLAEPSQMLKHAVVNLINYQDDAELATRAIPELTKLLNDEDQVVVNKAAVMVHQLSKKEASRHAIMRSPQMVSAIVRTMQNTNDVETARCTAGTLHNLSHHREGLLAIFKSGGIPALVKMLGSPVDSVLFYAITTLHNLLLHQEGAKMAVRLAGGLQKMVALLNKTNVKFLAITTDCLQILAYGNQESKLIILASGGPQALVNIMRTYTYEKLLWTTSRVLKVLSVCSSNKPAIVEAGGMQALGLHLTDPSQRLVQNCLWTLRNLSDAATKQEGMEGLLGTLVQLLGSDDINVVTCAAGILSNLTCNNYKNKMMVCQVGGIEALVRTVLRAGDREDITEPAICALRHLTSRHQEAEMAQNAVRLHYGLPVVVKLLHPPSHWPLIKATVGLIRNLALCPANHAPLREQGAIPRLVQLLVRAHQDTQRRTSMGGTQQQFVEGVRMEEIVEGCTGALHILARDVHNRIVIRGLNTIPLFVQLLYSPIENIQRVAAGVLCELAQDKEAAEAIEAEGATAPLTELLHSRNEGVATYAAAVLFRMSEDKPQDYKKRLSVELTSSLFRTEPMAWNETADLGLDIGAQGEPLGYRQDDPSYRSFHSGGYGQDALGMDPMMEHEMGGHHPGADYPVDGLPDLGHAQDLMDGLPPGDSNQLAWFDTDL
inactive: [1] -0.082 | filanesib 0.174 | zotarolimus 0.029 | idasanutlin -0.056 | alisertib -0.084 | [2] 0.072 | gefitinib -0.001 | [3] 0.054 | lapatinib 0 | pictilisib -0.2 | crizotinib 0.024 | [5] -0.087 | [6] -0.102 | duvelisib 0.086 | gandotinib 0.336 | tozasertib 0.03 | [7] -0.024 | doramapimod 0.047 | ispinesib 0.078
active: [4] 0.666

ESYT1 isoform 2 (UniProt Q9BSJ8)
inactive: [1] 0.042 | filanesib 0.013 | zotarolimus 0.08 | idasanutlin 0.08 | alisertib -0.094 | [2] 0.008 | gefitinib 0.053 | [3] -0.122 | lapatinib 0.089 | pictilisib -0.038 | [4] 0.021 | crizotinib -0.134 | [5] -0.076 | [6] 0.069 | duvelisib 0.014 | gandotinib 0.024 | tozasertib -0.017 | [7] 0.11 | doramapimod 0.083 | ispinesib -0.265

EIF4E isoform 2 (UniProt P06730)
inactive: [1] -0.002 | filanesib -0.038 | idasanutlin -0.085 | alisertib -0.083 | [2] 0.039 | gefitinib 0.112 | lapatinib 0.039 | [4] 0.198 | crizotinib 0.165 | [6] -0.099 | duvelisib 0.143 | gandotinib -0.006 | tozasertib 0.003 | [7] -0.02 | doramapimod -0.045 | ispinesib 0.159
active: zotarolimus 0.346 | [3] 0.354 | pictilisib 0.373 | [5] 0.4

ELOVL1 (UniProt Q9BW60)
Chain of UniProt Q9BW60 (Q9BW60 whole entry, looked up): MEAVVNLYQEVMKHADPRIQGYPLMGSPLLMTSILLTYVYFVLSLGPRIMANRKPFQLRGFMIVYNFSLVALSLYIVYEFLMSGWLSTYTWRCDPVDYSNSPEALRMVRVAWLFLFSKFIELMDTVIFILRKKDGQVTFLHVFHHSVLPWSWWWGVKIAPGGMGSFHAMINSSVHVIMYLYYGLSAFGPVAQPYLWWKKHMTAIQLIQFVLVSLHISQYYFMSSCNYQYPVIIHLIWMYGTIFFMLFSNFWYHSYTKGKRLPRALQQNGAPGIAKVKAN
inactive: [1] -0.103 | filanesib -0.139 | zotarolimus -0.051 | idasanutlin -0.051 | alisertib 0.032 | [2] -0.084 | gefitinib -0.087 | [3] 0.032 | lapatinib -0.078 | pictilisib -0.046 | [4] 0.082 | crizotinib -0.182 | [5] -0.065 | [6] -0.14 | duvelisib 0.124 | gandotinib -0.206 | tozasertib -0.003 | [7] 0.078 | doramapimod -0.082 | ispinesib -0.297

FAM83D (UniProt Q9H4H8)
inactive: [1] -0.009 | filanesib 0.062 | zotarolimus 0.051 | idasanutlin -0.109 | alisertib -0.135 | [2] 0.018 | gefitinib 0.05 | [3] -0.034 | lapatinib 0.021 | pictilisib -0.136 | [4] -0.018 | crizotinib -0.061 | [5] 0.021 | [6] 0.014 | duvelisib 0.001 | tozasertib 0.025 | [7] 0.08 | doramapimod -0.009 | ispinesib 0.064
active: gandotinib -0.308

DHRS1 (UniProt Q96LJ7)
inactive: [1] 0.159 | filanesib 0.061 | zotarolimus 0.448 | alisertib -0.025 | [2] 0.115 | gefitinib 0.494 | [3] -0.113 | lapatinib 0.096 | pictilisib 0.009 | [4] 0.009 | crizotinib 0.248 | [5] 0.089 | [6] -0.028 | duvelisib 0.438 | gandotinib 0.297 | tozasertib 0.009 | [7] 0.571 | doramapimod 0.557 | ispinesib 0.247
active: idasanutlin 0.952
